# Screening data (PubChem BioAssay)
# KB-V1 cytotox – qHTS assay for MDR1-selective chemotherapeutics: Primary screen using the drug-selected MDR subline cells KB-V1 | KB-V1 MDR cells viability, CellTiter-Glo, 72 h | Potency, µM (highest dose often 46.1 µM), usual class: cytotoxic | 400,000 compounds, 3.4% hits | AID 1347076, 2019; also: % is scaled to controls: 0 for no effect and ±100 for the full control effect; nearly all actives have a fitted effect of over 60% in size
#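 KB-V1, DMEM (no phenol red) + 10% FBS; cpd pin-transferred, titration series; 72 h, 37 degrees C; CellTiter-Glo, luminescence. Data normalized, curve-fit.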
# MCF10A rerep – A quantitative high throughput screen for small molecules that induce DNA re-replication in MCF 10a normal breast cells; 350,000 compounds, 2.9% hits; Potency, µM (series often up to 46.1 µM), for inactives: at the top dose activity, positive = re-replication, usual class: activators; MCF 10A DNA re-replication, Hoechst nuclear intensity, 48 h; also: % of control where 0% means no effect; nearly all actives have a fitted effect of over 50% in size
# SW480 rereplic – A quantitative high throughput screen for small molecules that induce DNA re-replication in SW480 colon adenocarcinoma cells | SW480 DNA re-replication, Hoechst DNA content imaging, 48 h | Potency, µM (highest dose often 46.1 µM), without a hit: at the top dose re-replication activation, hits mostly activators | 340,000 compounds, 1.8% hits; also: % of control where 0% means no effect; nearly all actives have a fitted effect of over 55% in size
#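 Quantitative HTS format with DMSO vehicle controls; 48 hr drug incubation at 37 C, then 40 min Hoechst staining and scanning imager measurement at 405 nm excitation.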
# PTAP TSG101 blk – qHTS Assay for Iinhibitors of HIV-1 Budding by Blocking the Interaction of PTAP/TSG101. AID 493005, 2010. Fluorescence polarization, FITC-PTAP peptide / Tsg101 binding. Potency, µM (titrated, usually from 115 µM), for the others: top-dose activity change, negative = inhibition, most hits filed as inhibitors. Tumor susceptibility gene 101 protein (Homo sapiens), Q99816. 340,000 tested, under 10 active; active = well fitted inhibition curve with a large enough effect in the main read-out, with a control signal flat, not every such curve was filed as active; inconclusive = small, poorly fitted or top-dose-only effect, or effect the other way, or a change in a side signal; inactive = no such curve, though single readings can be large or run the other way; also: % of control where 0% means no effect
# Target sequence (Q99816 whole entry, looked up): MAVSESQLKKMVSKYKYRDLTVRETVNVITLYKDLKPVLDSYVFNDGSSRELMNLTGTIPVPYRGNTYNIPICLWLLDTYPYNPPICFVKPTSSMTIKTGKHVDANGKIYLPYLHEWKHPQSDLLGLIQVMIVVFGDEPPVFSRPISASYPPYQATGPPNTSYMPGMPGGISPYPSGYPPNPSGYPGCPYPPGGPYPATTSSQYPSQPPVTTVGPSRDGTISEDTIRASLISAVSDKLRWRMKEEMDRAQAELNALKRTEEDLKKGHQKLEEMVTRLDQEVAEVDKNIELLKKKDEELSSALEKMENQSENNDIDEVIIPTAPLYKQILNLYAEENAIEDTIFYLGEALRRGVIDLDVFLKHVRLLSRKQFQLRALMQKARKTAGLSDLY
#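 Fluorescence anisotropy tracks displacement of a FITC-tagged PTAP peptide (50 nM) from the Tsg101 binding domain (10 uM), following a 20 min room-temperature incubation at pH 7.5.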
# KB-3-1 cytotox – qHTS assay for MDR1-selective chemotherapeutics: Primary screen using the parental adenocarcinoma cell KB-3-1. 400,000 compounds, 1.4% hits. AID 1347075, 2019. Potency, µM (titrated, usually from 46.1 µM), usual class: cytotoxic. KB-3-1 viability, CellTiter-Glo ATP luminescence, 72 h; also: % is scaled to controls: 0 for no effect and ±100 for the full control effect; nearly all actives have a fitted effect of over 60% in size
#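 Cells are dispensed, compounds pinned in, plates held at 37 °C for 72 h, then CellTiter-Glo is added and luminescence read after 10 minutes. Cell line: parental KB-3-1 in phenol-red-free DMEM, 10% FBS.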
# PINK1 modulator – A Quantitative High throughput Screen to Identify Chemical Modulators of PINK1 Expression | PINK1 immunofluorescence, high-content cytometry, 24 h | Potency, µM (highest dose often 76.6 µM), without a hit: top-dose activation (PINK1 increase), most hits filed as activators | 410,000 compounds, 0.2% hits; active = well fitted activation curve with a large enough effect; inconclusive = small, poorly fitted or top-dose-only effect; cell line not stated here; also: % of control where 0% means no effect; nearly all actives have a fitted effect of over 65% in size
#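 Compound titrations (5 concentrations, 24 h) on a stable cell line; DMSO and CCCP controls. Endpoint: fixed-cell PINK1 immunofluorescence with mitochondrial, cell and nuclear markers, scanned by microplate cytometer.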
# * = called active by the depositor; i = inactive; ? = inconclusive; · = not tested or not shown; [ ] = remark or other dose. Hits are enriched below; roughly 6.8% of the tested compounds scored in any of these assays. Unless noted, calls follow the shape of the dose curve; as a rule, active = well fitted curve in the direction sought with a large enough effect; inconclusive = small, poorly fitted or top-dose-only effect, or another doubt; inactive = no such curve, though single readings can be large; an effect the other way counts as inactive or inconclusive. Potency is read from the fitted curve at half-maximal effect.
SMILES,KB-V1 cytotox,MCF10A rerep,SW480 rereplic,PTAP TSG101 blk,KB-3-1 cytotox,PINK1 modulator
COc1ccc(-c2cc(C(F)(F)F)n3nc(C(=O)Nc4cc(C)ccc4C)cc3n2)cc1,i,·,·,·,?,6%
COC(=O)[C@@]1(Cc2ccc(OC)cc2)[C@H]2c3cc(C(=O)N(C)C)n(Cc4ccc(OC(F)(F)F)cc4)c3C[C@H]2CN1C(=O)c1ccccc1,?,?,18µM*,-8%,?,1%
COc1ccc(-c2nnc3ccc(SC)nn23)cc1,15µM*,2%,-4%,·,i,1%[38.3 µM]
COc1cc(C(=O)N(Cc2ccc(F)cc2)Cc2ccco2)cc(OC)c1OC,·,·,·,·,·,-1%
CCCCn1nnnc1NCc1cc(OC)c(OC)cc1OC,26µM*,0%,-1%,·,i,-2%[38.3 µM]
CCCSc1nnc2c(n1)OC(CC)N(C(C)=O)c1ccccc1-2 (stereo unspecified),i,·,·,·,i,3%
Cc1ccc(NCc2nc3ccccc3n2C)c(C)c1,i,?,0%,-2%,i,3%
Nc1c2c(nc3ccccc13)N(C1CCCCC1)CC2,?,13µM*,?,0%,i,2%
CCCCCn1c(=O)[nH]c2cc(C(=O)N3CCN(c4cc(Cl)ccc4C)CC3)ccc2c1=O,i,·,·,·,i,1%
O=C(Nc1ccc(OCC(F)(F)C(F)F)c(C(F)(F)F)c1)c1ccc(Cl)cc1,?,23µM*,?,-6%,?,?
COCCN1Cc2cccc(C(=O)Nc3ccc(-c4nc5ccccc5[nH]4)cc3)c2C1=O,i,7%,0%,5%,i,4%
O=S(=O)(c1ccc2c(c1)CCCC2)N1CCN(c2nc(-c3ccccc3)nc3ccccc23)CC1,i,·,·,·,i,0%
CCC(=O)Nc1ccc(N2CCCCC2)c(C(=O)Nc2ccccc2C)c1,12µM*,3%,-6%,·,i,-4%[38.3 µM]
O=C(C1CCC(CNS(=O)(=O)c2cccc3nsnc23)CC1)N1CCN(c2ccccn2)CC1 (stereo unspecified),18µM*,-2%,-26%,-3%,i,-1%
Cc1cc(C(=O)NCCCN2CCN(c3cc(Cl)ccc3C)CC2)n(-c2ccccc2)n1,?,?,?,-3%,?,2%
CCOC(=O)c1cccc(Nc2nc(-c3cccnc3)nc3ccccc23)c1,?,23µM*,?,2%,?,-4%
CCOC(=O)[C@]12CCCC=C1N(CCc1ccc(OC)c(OC)c1)C(=O)[C@H](CC(=O)NCCCCc1ccccc1)C2,21µM*,·,·,·,?,·
CCCCCCCCCCCC[n+]1ccc(/C=C/c2c[nH]c3ccccc23)c2ccccc21,i,·,·,·,?,·
Cc1ccc(-c2csc(/C(C#N)=C/Nc3ccc4c(c3)OCCO4)n2)cc1,i,3.7µM*,?,0%,i,11%
COc1ccc(-c2cc(-c3ccccc3)c(C#N)c(SCC(=O)Nc3ncc(C)s3)n2)cc1,?,23µM*,?,0%,i,13%
CC(C)CN1C(=O)c2ccc(NC(=O)c3cccs3)cc2C1=O,13µM*,?,-1%,·,i,6%[38.3 µM]
Cc1nn(Cc2noc(C(=O)NC(C)c3ccccc3)n2)c(C)c1Br (stereo unspecified),i,·,·,·,i,-3%
CCCn1nc(C(=O)N2CC(=O)Nc3ccccc32)c2ccccc2c1=O,21µM*,15µM*,15µM*,0%,8.2µM*,2%
